Source: paper PMC5540273 (PLoS ONE, 2017)

How the values were obtained:
Settings in all cases: concentration: 1 μM, replicates: in singlicate; n = 1
MRCKB = system: T1, MRCKB
T1 construct: gene CDC42BPB

MST1R = system: MST1R
MST1 = system: T2, MST1
T2 construct: gene STK4

MST2 = system: T3, MST2
T3 construct: gene STK3

MST3 = system: T4, MST3
T4 construct: gene STK24

MST4 = system: MST4
MTOR = system: MTOR
MUSK = system: MUSK
MYLK2 = system: MYLK2
MYLK4 = system: MYLK4
MYLK = system: MYLK
MYO3A = system: MYO3A
MYO3B = system: MYO3B
NDR1 = system: T5, NDR1
T5 construct: gene STK38

NDR2 = system: NDR2
NEK10 = system: NEK10
NEK11 = system: NEK11
NEK1 = system: NEK1
NEK2 = system: NEK2
NEK3 = system: NEK3
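Note: KINOMEscan kinase panel screen.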

Row | Compound | %Inh (MRCKB) [%] | %Inh (MST1R) [%] | %Inh (MST1) [%] | %Inh (MST2) [%] | %Inh (MST3) [%] | %Inh (MST4) [%] | %Inh (MTOR) [%] | %Inh (MUSK) [%] | %Inh (MYLK2) [%] | %Inh (MYLK4) [%] | %Inh (MYLK) [%] | %Inh (MYO3A) [%] | %Inh (MYO3B) [%] | %Inh (NDR1) [%] | %Inh (NDR2) [%] | %Inh (NEK10) [%] | %Inh (NEK11) [%] | %Inh (NEK1) [%] | %Inh (NEK2) [%] | %Inh (NEK3) [%]
1 | CCC(=O)c1c(-c2ccccc2)c2cc(Cl)ccc2c(=O)n1Cc1cc(S(C)(=O)=O)n(CC(N)=O)n1 | 0 | 0 | 0 | 0 | 0 | 0 | 40 | 0 | 0 | 0 | 0 | 0 | 0 | 32 | 0 | 0 | 0 | 0 | 0 | 32
2 | CCS(=O)(=O)c1ccc(OC)c(Nc2ncc(-c3ccc(F)cc3)o2)c1.Cl [GW591947] | 0 | 33 | 0 | 2 | 0 | 0 | 5 | 2 | 2 | 0 | 0 | 6 | 0 | 10 | 0 | 9 | 0 | 0 | 0 | 0
3 | CN1C(=O)C(Nc2ccccc2)=C(c2ccccc2)C1=O [SB-300079] | 0 | 0 | 0 | 0 | 0 | 0 | 26 | 0 | 5 | 28 | 0 | 0 | 0 | 39 | 0 | 7 | 4 | 0 | 0 | 21
4 | O=C(Nc1n[nH]c2cc(-c3ccccc3F)ccc12)C1CC1 [SB-733371] | 0 | 0 | 1 | 0 | 0 | 0 | 0 | 1 | 90 | 4 | 0 | 22 | 0 | 37 | 2 | 0 | 12 | 0 | 0 | 16
5 | CCC(=O)c1c(-c2ccccc2)c2cc(Cl)ccc2c(=O)n1Cc1cc(C(=O)NC2CC2)n(C)n1 | 0 | 37 | 12 | 0 | 0 | 0 | 12 | 2 | 0 | 0 | 0 | 4 | 0 | 0 | 0 | 0 | 0 | 10 | 0 | 13
6 | Cc1nn2c(=O)cc(N3CCOCC3)nc2n1Cc1cccc(Cl)c1Cl [GSK2342769] | 0 | 13 | 0 | 4 | 0 | 0 | 45 | 18 | 0 | 4 | 16 | 0 | 0 | 0 | 0 | 0 | 0 | 0 | 2 | 0
7 | Nc1nc(N)c2nc(-c3ccccc3)[nH]c2n1 [SKF-12778] | 0 | 0 | 4 | 32 | 13 | 10 | 26 | 18 | 2 | 1 | 0 | 0 | 19 | 33 | 0 | 58 | 13 | 0 | 0 | 0
8 | Cl.NS(=O)(=O)c1cccc(Nc2cc(-c3ccc(F)cc3)n[nH]2)c1 [GW824645] | 0 | 0 | 29 | 14 | 0 | 9 | 39 | 0 | 9 | 12 | 0 | 0 | 0 | 47 | 5 | 8 | 0 | 0 | 0 | 14
9 | Nc1ncnc2c1ncn2-c1cccc2ccccc12 [SKF-97184] | 0 | 6 | 7 | 0 | 0 | 0 | 28 | 0 | 0 | 4 | 0 | 0 | 27 | 29 | 4 | 0 | 27 | 11 | 0 | 31
10 | CCC(=O)c1c(-c2ccccc2)c2cc(Cl)ccc2c(=O)n1Cc1cc(S(C)(=O)=O)n(CCC(C)(C)O)n1 | 0 | 36 | 21 | 10 | 0 | 0 | 0 | 17 | 5 | 2 | 5 | 0 | 0 | 2 | 1 | 0 | 0 | 0 | 4 | 0
11 | COC(=O)c1c(-c2ccccc2)c2cc(Br)ccc2c(=O)n1Cc1ccc(NC(=O)CCC(=O)O)cc1 | 0 | 43 | 12 | 27 | 7 | 0 | 32 | 0 | 0 | 1 | 29 | 100 | 0 | 0 | 0 | 0 | 0 | 0 | 0 | 13
12 | Cc1ccc(Oc2ccc(Nc3ncnc4cc[nH]c34)cc2C)cn1 | 0 | 35 | 0 | 15 | 3 | 0 | 0 | 0 | 18 | 19 | 38 | 9 | 28 | 8 | 0 | 0 | 0 | 0 | 2 | 20
13 | OCCCNc1nccc(-c2c(-c3cccc(C(F)(F)F)c3)nn3cc(C(F)(F)F)ccc23)n1 [GW630813] | 0 | 17 | 9 | 0 | 25 | 0 | 1 | 0 | 0 | 0 | 10 | 43 | 0 | 9 | 18 | 0 | 5 | 0 | 0 | 0
14 | Cl.c1ccc(Cn2cnc3cc(Nc4ncnc5ccccc45)ccc32)cc1 [GW272142] | 0 | 40 | 0 | 0 | 0 | 0 | 28 | 29 | 0 | 6 | 1 | 10 | 0 | 9 | 4 | 15 | 0 | 0 | 0 | 0
15 | COc1ccc(CNC(=O)NC2CCN(c3ccnc(Nc4ccc(F)cc4)n3)C2)cc1 (stereo not drawn) [GSK1379706] | 12 | 41 | 0 | 9 | 6 | 0 | 28 | 4 | 6 | 17 | 9 | 42 | 0 | 28 | 50 | 25 | 43 | 17 | 16 | 13
